# Reference: the supplement of paper PMC8728848
# Many of the other results were omitted from the sample, so the strongest signals are more common in it than they were.
# B1: Epa1-NP-mutant-D229G (Candida glabrata), Q6VBJ0 (protein)
# chain: MILNPALFLNKCVCIYTTLILLLLTNGGYATSSNDISLASKDPTTFPLGCSPDITTPKKGLSMELYSYDFRKKGSYPCWDAAYLDPNYPRTGYKSHRLLAKVDGVTGNINFYYHATKGCTPQLGHLPASYNYPKPLTMTNFTMLLYGYFRPKVTGFHTFTISADDLLFVNFGAGNAFDCCRRDSSADHFGNYQAYAIWGSKTAKDELTVHLDAGVYYPIRLFYNNREYGGALSFTFKTESNENTVSDFSEYFFSLDDTEEGCPGLISYDSSCASVKTSKIIGIDYHTETPNENLVPITKTIYHLGIPCTGTTTTPLCGSGFYDPLANKCVTINTSSTSSVTKTTSHTTSKEVSFHSSISSQKTLIPKSIPSPYGPIKSQSIPTEMETSSEISSSEYAFSDVISTPSHSPYTKKHSSLNSSSYTSTVIHSLTSYSISQGIFSTSLSEQNITSKSSTDKFSTATSMSNNITQSSIIISQFSTNNENYTTTSMHTSSDKISTETLNNSISTTTSILFSNSSTILKNNTTIISSDKDTHYHPVNPTIVCSTNKTEIICASITQPSISNSNNHWSSSVLKFNSTTVRSTLPSSAGSNETSINVPFSSSTESNTSTSSTSTSNSKMVRSTLPSSAGSNETSISVPFSSSTESNTSTSSTSTSNSKMVRSTLPSSAGSNETSINVPFSSSTESNTSTSSTSTSNSKTVRSTPFSSAGIIMTSLSQRNNKSASSYASSNSKCYNTADSCRKVHSTPSYLLTSSYTSEGVDYDCSLVSTKLKINDTNCVNNKHTTKSCLKTSVTTTIPTLEIKTARKSSSNTIGLHSYPTSSPNKSISSAPIIGYISSFKTIKTASPSYQTSDLTTITTITSLNNPGSTAVENTHESNDKSRKTSSNDISSKHSVIKETKDAVESSNKSHQTNTLKCSSIIIASSSHNSYESLGGTTLTLTLSKVYSPQNNDTLPFLEISEVNPSRTVLPESSKMMQYLTSTEERNKTARNTIATNIVSISTFHFEGEGNAIRMGYTQLLLMLIGIIVMNIGT
# How the values were obtained:
# Assay in all cases: glycan array binding signal (z-score within array); higher = stronger binding
# Details in all cases: glycan notation: IUPAC condensed, linker removed; mutation: D229G
# [1] = target: Gal(b1-4)GlcNAc(b1-3)Gal(b1-4)GlcNAc(b1-3)[Gal(b1-4)GlcNAc(b1-3)Gal(b1-4)GlcNAc(b1-6)]GalNAc
# In short: (§1)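 Columns mapping to the same glycan were averaged after glycan names were converted to IUPAC-condensed notation. The data come from 3228 arrays in the Consortium for Functional Glycomics database, limited to those with an available protein sequence. Binding is reported as a within-array Z-score averaged across arrays of one protein sequence and across linkers.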
# [2] = target: Gal(b1-4)GlcNAc(b1-3)Gal(b1-4)[Fuc(a1-3)]GlcNAc(b1-3)Gal(b1-4)[Fuc(a1-3)]GlcNAc
# In short: as §1
# [3] = target: Gal(b1-4)GlcNAc(b1-3)[Gal(b1-4)GlcNAc(b1-6)]Gal(b1-4)GlcNAc
# In short: as §1
# Gal3S(b1-3)GalNAc = target: Gal3S(b1-3)GalNAc
# In short: as §1
# [4] = target: Gal3S(b1-4)[Fuc(a1-3)]Glc6S
# In short: as §1
# Gal3S6S(b1-4)GlcNAc = target: Gal3S6S(b1-4)GlcNAc
# In short: as §1
# Gal4S6S(b1-4)GlcNAc = target: Gal4S6S(b1-4)GlcNAc
# In short: as §1
# Gal6S(b1-4)GlcNAc6S = target: Gal6S(b1-4)GlcNAc6S
# In short: as §1
# GalNAc(a1-3)GalNAc = target: GalNAc(a1-3)GalNAc
# In short: as §1
# GalNAc(b1-4)Gal(b1-4)Glc = target: GalNAc(b1-4)Gal(b1-4)Glc
# In short: as §1
# [5] = target: GalNAc(b1-4)GlcNAc(b1-2)Man(a1-3)[GalNAc(b1-4)GlcNAc(b1-2)Man(a1-6)]Man(b1-4)GlcNAc(b1-4)GlcNAc
# In short: as §1
# GalNAc(b1-6)GalNAc = target: GalNAc(b1-6)GalNAc
# In short: as §1
# [6] = target: GlcNAc(a1-3)Gal(b1-4)GlcNAc
# In short: as §1
# [7] = target: GlcNAc(a1-4)Gal(b1-4)GlcNAc(b1-3)Gal(b1-4)GlcNAc
# In short: as §1
# [8] = target: GlcNAc(a1-4)Gal(b1-4)GlcNAc(b1-3)Gal(b1-4)GlcNAc(b1-3)Gal(b1-4)GlcNAc
# In short: as §1
# [9] = target: GlcNAc(b1-3)Gal(b1-4)GlcNAc(b1-3)Gal(b1-4)GlcNAc(b1-3)Gal(b1-4)GlcNAc(b1-3)Gal(b1-4)GlcNAc(b1-2)Man(a1-3)[GlcNAc(b1-3)Gal(b1-4)GlcNAc(b1-3)Gal(b1-4)GlcNAc(b1-3)Gal(b1-4)GlcNAc(b1-3)Gal(b1-4)GlcNAc(b1-2)Man(a1-6)]Man(b1-4)GlcNAc(b1-4)[Fuc(a1-6)]GlcNAc
# In short: as §1
# [10] = target: GlcNAc(b1-3)Gal(b1-4)GlcNAc(b1-3)Gal(b1-4)GlcNAc(b1-3)Gal(b1-4)GlcNAc(b1-3)Gal(b1-4)GlcNAc(b1-2)[GlcNAc(b1-3)Gal(b1-4)GlcNAc(b1-3)Gal(b1-4)GlcNAc(b1-3)Gal(b1-4)GlcNAc(b1-3)Gal(b1-4)GlcNAc(b1-6)]Man(a1-6)[GlcNAc(b1-3)Gal(b1-4)GlcNAc(b1-3)Gal(b1-4)GlcNAc(b1-3)Gal(b1-4)GlcNAc(b1-3)Gal(b1-4)GlcNAc(b1-2)Man(a1-3)]Man(b1-4)GlcNAc(b1-4)[Fuc(a1-6)]GlcNAc
# In short: as §1
# GlcNAc(b1-3)Man = target: GlcNAc(b1-3)Man
# In short: as §1
# [11] = target: GlcNAc(b1-4)GlcNAc(b1-4)GlcNAc
# In short: as §1
# [12] = target: Man(a1-3)[Man(a1-6)]Man(a1-6)[Man(a1-2)Man(a1-3)]Man(b1-4)GlcNAc(b1-4)GlcNAc
# In short: as §1
# [13] = target: Man(a1-3)[Man(a1-6)]Man(b1-4)GlcNAc(b1-4)[Fuc(a1-6)]GlcNAc
# In short: as §1
# [14] = target: Neu5Ac(a2-3)Gal(b1-3)GlcNAc6S
# In short: as §1
# [15] = target: Neu5Ac(a2-3)Gal(b1-3)]Neu5Ac(a2-3)Gal(b1-4)]GlcNAc
# In short: as §1
# [16] = target: Neu5Ac(a2-3)Gal(b1-4)GlcNAc(b1-6)[Gal(b1-3)]GalNAc
# In short: as §1
# Neu5Ac(a2-6)Gal = target: Neu5Ac(a2-6)Gal
# In short: as §1
# [17] = target: Neu5Ac(a2-6)Gal(b1-4)GlcNAc(b1-2)Man
# In short: as §1
# [18] = target: Neu5Ac(a2-6)Gal(b1-4)GlcNAc(b1-3)Gal(b1-4)GlcNAc(b1-3)[Neu5Ac(a2-6)Gal(b1-4)GlcNAc(b1-3)Gal(b1-4)GlcNAc(b1-6)]GalNAc
# In short: as §1
# [19] = target: Neu5Ac(a2-6)Gal(b1-4)GlcNAc(b1-3)Gal(b1-4)[Fuc(a1-3)]GlcNAc(b1-3)Gal(b1-4)[Fuc(a1-3)]GlcNAc
# In short: as §1
# [20] = target: Neu5Ac(a2-6)GalNAc(b1-4)GlcNAc6S
# In short: as §1
# [21] = target: Neu5Ac(a2-8)Neu5Ac(a2-3)Gal(b1-3)GalNAc(b1-4)[Neu5Ac(a2-3)]Gal(b1-4)Glc
# In short: as §1
# [22] = target: Neu5Ac(a2-8)Neu5Ac(a2-3)[Gal(b1-3)GalNAc(b1-4)]Gal(b1-4)Glc
# In short: as §1
# [23] = target: Neu5Ac(a2-8)Neu5Ac(a2-8)Neu5Ac(a2-3)[GalNAc(b1-4)]Gal(b1-4)Glc
# In short: as §1
# Neu5Gc(a2-6)GalNAc = target: Neu5Gc(a2-6)GalNAc
# In short: as §1
binder,measurement,setting,value
B1,glycan array binding signal (z-score),[1],2.55
same,glycan array binding signal (z-score),[2],-0.579
same,glycan array binding signal (z-score),[3],0.003
same,glycan array binding signal (z-score),Gal3S(b1-3)GalNAc,-0.232
same,glycan array binding signal (z-score),[4],1.6
same,glycan array binding signal (z-score),Gal3S6S(b1-4)GlcNAc,2.68
same,glycan array binding signal (z-score),Gal4S6S(b1-4)GlcNAc,1.06
same,glycan array binding signal (z-score),Gal6S(b1-4)GlcNAc6S,10.9
same,glycan array binding signal (z-score),GalNAc(a1-3)GalNAc,0.722
same,glycan array binding signal (z-score),GalNAc(b1-4)Gal(b1-4)Glc,0.754
same,glycan array binding signal (z-score),[5],1.11
same,glycan array binding signal (z-score),GalNAc(b1-6)GalNAc,0.649
same,glycan array binding signal (z-score),[6],-0.409
same,glycan array binding signal (z-score),[7],0.024
same,glycan array binding signal (z-score),[8],-0.64
same,glycan array binding signal (z-score),[9],0.489
same,glycan array binding signal (z-score),[10],0.337
same,glycan array binding signal (z-score),GlcNAc(b1-3)Man,-0.859
same,glycan array binding signal (z-score),[11],0.36
same,glycan array binding signal (z-score),[12],0.04
same,glycan array binding signal (z-score),[13],-0.736
same,glycan array binding signal (z-score),[14],-0.064
same,glycan array binding signal (z-score),[15],0.197
same,glycan array binding signal (z-score),[16],0.933
same,glycan array binding signal (z-score),Neu5Ac(a2-6)Gal,0.425
same,glycan array binding signal (z-score),[17],0.054
same,glycan array binding signal (z-score),[18],3.67
same,glycan array binding signal (z-score),[19],1.65
same,glycan array binding signal (z-score),[20],0.733
same,glycan array binding signal (z-score),[21],-0.032
same,glycan array binding signal (z-score),[22],0.215
same,glycan array binding signal (z-score),[23],-0.436
same,glycan array binding signal (z-score),Neu5Gc(a2-6)GalNAc,-0.701
